PubChem BioAssay AID2391 (Southern Research Specialized Biocontainment Screening …, 2010)
The whole screen tested about 310,000 compounds, of which about 410 (0.13%) were called active. About 2% were inconclusive and are not listed. The rule behind the calls is not given here. A selection follows. Entries with a potency or affinity are not part of this list.

test: inhibition of RSV-induced cytopathic effect – HEp-2 cells, primary 10 µM value included (AID 2391); conditions: at 10 µM, active compounds read high

CPE inhibition, inactive:
O=C(c1ccccc1)c1cc([N+](=O)[O-])ccc1N1CCCC1 3.67%
S=c1nccc(-c2cccs2)[nH]1 5.75%
O=C1c2ccccc2NC2(CCCC2)N1N=C1CCCC1 2.08%
O=C1CC(NCc2ccccc2F)C(=O)N1c1ccccc1 (stereo not given) 0.44%
Cc1ccc(NC(=O)CCS(=O)(=O)c2cccc3nonc23)c(Cl)c1 0.71%
COC(=O)c1ccc(Cn2nnc3ccccc3c2=O)o1 4.91%
COC(=O)c1ccc(CSc2nc3ccccc3c(=O)n2CC(C)C)o1 4.85%
Cc1c(C)c2ccc(OCC(=O)Nc3nccs3)cc2oc1=O 20.3%
COc1ccc(OC)c(N(C(=O)c2ccco2)C(C(=O)NC2CCCC2)c2ccc(N3CCOCC3)cc2)c1 (stereo not given) 1.32%
COc1cc(/C=C2\SC(=S)N(NS(=O)(=O)c3ccccc3)C2=O)ccc1O 4.97%
CCOc1ccc(/C=C2\SC(=S)N(NS(=O)(=O)c3ccccc3)C2=O)cc1OC 2.94%
CN1CCN(C(=O)c2cc(Cl)cc(Cl)c2NC(=O)c2ccco2)CC1 0.57%
O=C(Nc1ccc(NC(=O)c2cc3ccccc3o2)cc1)c1ccc2c(c1)OCCO2 6.03%
Cc1cc(NC(=O)c2cc3ccccc3o2)ccc1NC(=O)c1ccccc1 5.86%
Cc1ccc(N(CC(=O)NCCc2ccc(F)cc2)S(=O)(=O)c2ccc(Cl)c([N+](=O)[O-])c2)c(C)c1 3.85%
Cc1cc(C)c2nc(N3CCC(C(=O)NCCCN4CCCCC4)CC3)sc2c1 21.9%
Cc1cccc(S(=O)(=O)Nc2ccc(-c3cn4ccccc4n3)cc2)c1 21%
COC(=O)Cn1c(=NC(=O)c2cccc(OC)c2)sc2cc(OC)ccc21 1.97%
Nc1c(C(=O)N/N=C/c2ccc(Cl)cc2)cnn1-c1ccccc1 0.12%
NNC(=O)c1cc(-c2ccccc2)sc1N 1.27%
OCCC1CN(Cc2cccn2-c2nccs2)CCN1Cc1ccccc1 (stereo not given) -1.03%
CC(C)CCN1CCN(Cc2cccn2-c2nccs2)CC1CCO (stereo not given) 1.17%
COc1ccc(Cn2nnnc2C(c2cccs2)N2CCOCC2)cc1 (stereo not given) 0.05%
CC(=O)Nc1ccc(NC(=O)c2c(C)nn(Cc3ccccc3)c2Cl)cc1 5.46%
Cc1nn(-c2ccccc2Cl)c(Cl)c1/C=N/Nc1nc2ccccc2s1 4.62%
Cc1nn(-c2ccccc2Cl)c(Cl)c1/C=N/Nc1cccc(C(=O)O)c1 3.47%
CCC(C(=O)Nc1c2c(nn1C(C)(C)C)CS(=O)(=O)C2)c1ccccc1 (stereo not given) 1.09%
Cn1ccnc1SCc1ccc(Cl)cc1Cl 1.17%
N#Cc1c(-c2ccccc2Cl)noc1/C=C/Nc1ccc(C(=O)O)cc1 2.42%
CN(C)/C=C/c1onc(-c2c(Cl)cccc2Cl)c1C#N 1.69%
O=C(c1ccccc1Sc1c(Cl)cccc1[N+](=O)[O-])N1CCOCC1 4.6%
COc1ccc(/C(C)=N/NC(=O)C2C3CCCCC32)c(OC)c1 (stereo not given) -0.16%
CCc1ccc(OCC(=O)Nc2ccc3c(c2)OCCO3)cc1 0.88%
Cc1ccc2c(c1)cc(CN(Cc1cccs1)C(=O)c1ccco1)c1nnnn12 4.88%
Cc1ccc2c(c1)cc(CN(Cc1ccco1)C(=O)N1CCOCC1)c1nnnn12 -0.68%
O=C(c1ccc(Cl)c(S(=O)(=O)N2CCCC2)c1)N1CCOCC1 4.9%
O=c1[nH]c(CNCc2cccnc2)nc2ccccc12 1.68%
CCC1C(=O)n2nc(-c3ccccc3)cc2N=C1C (stereo not given) 0.9%
Cc1cc(NC(=O)COC(=O)c2oc3c(Cl)cccc3c2C)no1 2.63%
Cc1cc(NC(=O)COC(=O)c2cc(S(=O)(=O)N(C)c3ccccc3)ccc2Cl)no1 0.4%
Cc1cc(NC(=O)COc2ccc(N(C)S(=O)(=O)c3ccccc3)cc2)no1 0.18%
Cc1cc(NC(=O)c2c(Cl)cccc2Cl)no1 -0.16%
Cc1cc(NC(=O)COC(=O)c2ccc(NS(=O)(=O)c3ccc(C)c(C)c3)cc2)no1 0.64%
Cc1cccc(NS(=O)(=O)c2cc(C(=O)OCC(=O)Nc3cc(C)on3)ccc2C)c1 -0.1%
O=C(CNC(=O)c1ccc(Br)o1)NNC(=O)c1cccc(Cl)c1 -2.18%
O=C1N=c2ccccc2=C1c1sc(NS(=O)(=O)c2ccccc2)nc1O 4.47%
CCOC(=O)N1CCC(N2CCCC(CO)(Cc3ccccc3C)C2)CC1 (stereo not given) 0.07%
CC(=O)c1cccc(NC(=O)c2csc3c2CCCCC3)c1 13.4%
N#Cc1ccccc1CSc1ncccc1C(=O)O -0.85%
CCOC(=O)C1=C(NC(=S)NC(=O)c2ccccc2)c2ccccc2CC1(C)CC (stereo not given) 43.2%
CCOC(=O)C1=C(NC(=S)NC(=O)c2ccccc2)c2ccccc2CC1(C)C 7.06%
CCOc1cc(/C=C2\SC(=NC)N(C)C2=O)c(Br)cc1OC(C)=O 1.71%
Cc1cccc(C)c1OCc1n[nH]c(=S)o1 0.21%
Cc1ccc2c(c1)COc1c3ccc(C(=O)N[C@@H](CO)C(C)C)cc3nn1-2 15%
Cc1ccc2c(c1)COc1c3ccc(C(=O)NC(C)C)cc3nn1-2 16.2%
CCN(CC)CCN(Cc1cc2cc3c(cc2[nH]c1=O)OCO3)C(=S)NCc1ccco1 -1.07%
CCOC(=O)CN1C(=O)N[C@@H](c2cccc(F)c2)C(C(=O)OC)=C1C 9.26%
CCOC(=O)CN1C(=O)N[C@@H](c2ccccc2)C(C(C)=O)=C1C 2.81%
OC(CNC1CCCC1)COc1ccc(Cl)cc1 (stereo not given) -0.21%
COc1ccc(OC)c(CN2CCC(CO)(CCOc3ccccc3)CC2)c1 -2.58%
O=C(Nc1nc2c(s1)CCCC2)c1ccc(S(=O)(=O)N2CCCc3ccccc32)cc1 1.63%
O=C(Nc1nc2c(s1)CCCC2)c1cccs1 14.3%
O=C(Nc1nc2c(s1)CCCC2)c1cccc(S(=O)(=O)N2CCCc3ccccc32)c1 7.22%
O=C(CCCc1cccs1)Nc1nc2c(s1)CCCC2 1.81%
COc1ccc(OCC(=O)Nc2nc3c(s2)CCCC3)cc1 6.78%
O=C(COc1ccccc1)Nc1nc2c(s1)CCCC2 14%
COC(=O)c1ccc(C(C(=O)NC2CCCCC2)N(Cc2ccc(F)cc2)C(=O)Cc2cccs2)cc1 (stereo not given) 7.57%
CC(=O)OCCNC(=O)Cn1cnc2c1c(=O)n(C)c(=O)n2C 0.79%
COc1ccc(C2CC(C(F)(F)F)n3nc(C(N)=O)c(Cl)c3N2)cc1OC (stereo not given) 3.38%
CC1CCN(CC(=O)Nc2ccc(S(=O)(=O)N3CCCCC3)cc2)CC1 -0.34%
Cc1ccc(N2CC(C(=O)Nc3ccc(S(=O)(=O)N4CCOCC4)cc3)CC2=O)cc1 (stereo not given) -0.55%
COc1ccc(CCNC(C)=O)cc1 3.67%
CCOC(=O)C1(Cc2cccc(OC)c2)CCN(CCO)CC1 -1.67%
Cc1c(C(=O)N(C)Cc2cccc(F)c2)oc2c(Cl)cccc12 18%
COc1cc2c(-c3ccccc3O)nc3c(c(C)nn3-c3ccccc3)c2cc1OC 1.81%
COc1cc(-c2nc3c(c(C)nn3-c3ccccc3)c3cc(OC)c(OC)cc23)ccc1O 57.5%
Cc1ccc(Nc2nc(CSc3nnc(-c4ccncc4)n3C)cs2)cc1 1.07%
Cc1cc(C)n2nc(SCc3c(F)cccc3Cl)nc2n1 0.85%
CN(C)S(=O)(=O)c1ccc2c(c1)C(=NO)c1cc(S(=O)(=O)N(C)C)ccc1-2 2.67%
CN(CCO)S(=O)(=O)c1ccc2c(c1)C(=NO)c1cc(S(=O)(=O)N(C)CCO)ccc1-2 -0.46%
CCS(=O)(=O)N1CCN(c2ccccn2)CC1 -0.21%
Cn1nnnc1SCC(=O)N(C1CCCCC1)C1CCS(=O)(=O)C1 (stereo not given) -0.03%
CCC(=O)NCCc1nc2cc(NC(=O)Nc3ccccc3)ccc2n1C 1.28%
CC(NC(=O)c1ccc(F)cc1Cl)C1CC2CCC1C2 (stereo not given) 1.15%
COCc1cc(C)nc(SCC(=O)Nc2cc(C(F)(F)F)ccc2N2CCOCC2)c1C#N 1.23%
COCc1cc(C)nc(SCC(=O)Nc2ccc(N3CCOCC3)cc2)c1C#N 1.56%
CC(=O)CC(C)(C)n1nnc(-c2ccccc2)n1 1.03%
COc1ccc(CNC(=O)N2CCN(c3ccc(F)cc3)CC2)cc1 0.79%
Nn1c(SCc2cccc3ccccc23)nnc1-c1ccco1 0.35%
Cn1c(SCc2ccccc2)nnc1-c1ccco1 3.37%
Cc1ccc(SCCOCCN2CCOCC2)cc1 -1.12%
Cc1sc2nc(C3CC3)nc(SCC(=O)N3CCCc4ccccc43)c2c1C 20.9%
CCc1nc(SCC(=O)N2CC(=O)Nc3ccccc32)c2c(C)c(C)sc2n1 0.22%
Cc1sc2nc(C(C)C)nc(SCC(=O)N3c4ccccc4CC3C)c2c1C (stereo not given) 16.1%
Cc1sc2nc(C3CC3)nc(SCC(=O)N3CCc4ccccc4C3)c2c1C 1.85%
